# Test results: PubChem BioAssay (EPA / NIEHS)
# The source made the active and inactive calls. How the source made its calls: active means hit-call score of the fitted dose curve at least 0.9, where 1 is the maximum; inactive means score below 0.9.
# Tests used:
# Details in all cases: mRNA level, 48 h; actives raise or lower the signal
# [1] = read-out: Hypoxia-inducible factor 1-alpha (Homo sapiens) (UniProt Q16665); assay: LTEA_HepaRG_HIF1A: Life Technologies and Expression Analysis (LTEA) Assay for Hypoxia-inducible factor 1 (HIF1A) Trancription factor using HepaRG (AID 2283503);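 further: HIF1A transcript by TaqMan qRT-PCR normalized to ACTB GAPDH and POLR2A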
# In short: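 Gain- or loss-of-signal HIF1A mRNA changes are fitted against a DMSO baseline. HepaRG cultures receive eight concentrations, highest 100 uM, for 48 h in serum-free induction medium with 0.5% DMSO.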
# [2] = read-out: 3-Hydroxy-3-Methylglutaryl-CoA Synthase 2 (HMGCS2), HMGCS2 (gene 3158); assay: LTEA_HepaRG_HMGCS2: Life Technologies and Expression Analysis (LTEA) Assay for 3-Hydroxy-3-Methylglutaryl-CoA Synthase 2 (HMGCS2) using HepaRG (AID 2283504)
# In short: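 Differentiated human HepaRG cells were exposed in duplicate for 48 h in serum-free induction medium to eight concentrations (top 100 uM, half-log steps, 0.5% DMSO). HMGCS2 mRNA was quantified by TaqMan qRT-PCR, normalised to ACTB, GAPDH and POLR2A, then fitted bidirectionally against DMSO.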
# HGF (gene 3082) = assay: LTEA_HepaRG_HGF: Life Technologies and Expression Analysis (LTEA) Assay for Hepatocyte Growth Facto (HGF) using HepaRG (AID 2283505)
# In short: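 Differentiated human HepaRG cells in serum-free induction medium were exposed in duplicate for 48 h to eight concentrations (top 100 uM, half-log steps, 0.5% DMSO). HGF mRNA was quantified by qRT-PCR, normalized to ACTB, GAPDH and POLR2A.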
# [3] = read-out: Insulin Like Growth Factor 1 (IGF1), IGF1 (gene 3479); assay: LTEA_HepaRG_IGF1: Life Technologies and Expression Analysis (LTEA) Assay for Insulin Like Growth Factor 1 (IGF1) using HepaRG (AID 2283506)
# In short: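 qRT-PCR readout of IGF1 mRNA, normalized to three housekeeping genes, after 48 h chemical exposure of HepaRG cells. Concentrations: 8-point half-log series, top 100 uM, 0.5% DMSO vehicle. Gain or loss fitted against DMSO baseline.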
# [4] = read-out: Intercellular Adhesion Molecule 1 (ICAM1), ICAM1 (gene 3383); assay: LTEA_HepaRG_ICAM1: Life Technologies and Expression Analysis (LTEA) Assay for Intercellular Adhesion Molecule 1 (ICAM1) using HepaRG (AID 2283507)
# In short: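 Differentiated HepaRG cells in serum-free induction medium were exposed in duplicate for 48 h to eight half-log concentrations up to 100 uM in 0.5% DMSO. Transcript levels were measured by qRT-PCR normalized to ACTB, GAPDH and POLR2A; bidirectional fits relative to DMSO.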
# [5] = read-out: Insulin-like growth factor-binding protein 1 (IGFBP1), IGFBP1 (gene 3484); assay: LTEA_HepaRG_IGFBP1: Life Technologies and Expression Analysis (LTEA) Assay for Insulin-like growth factor-binding protein 1 (IGFBP1) using HepaRG (AID 2283508)
# In short: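 Differentiated human HepaRG cells in serum-free induction medium were exposed in duplicate for 48 h to eight concentrations, top 100 uM with half-log dilutions, in 0.5% DMSO. Transcript levels came from qRT-PCR normalised to ACTB, GAPDH and POLR2A, fitted bidirectionally against DMSO.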
# [6] = read-out: Interleukin 6 (IL6), IL6 (gene 3569); assay: LTEA_HepaRG_IL6: Life Technologies and Expression Analysis (LTEA) Assay for Interleukin 6 (IL6) using HepaRG (AID 2283509)
# In short: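 Transcript levels, normalized to three housekeeping genes, were quantified by qRT-PCR after 48 h chemical treatment of HepaRG cells. Eight-point half-log series from 100 uM in 0.5% DMSO, duplicates. Fitted both directions against DMSO baseline.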
# [7] = read-out: Interleukin 6 Receptor (IL6R), IL6R (gene 3570); assay: LTEA_HepaRG_IL6R: Life Technologies and Expression Analysis (LTEA) Assay for Interleukin 6 Receptor (IL6R) using HepaRG (AID 2283510);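 on AC50: TaqMan qRT-PCR signal normalized to ACTB GAPDH and POLR2A housekeeping genes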
# In short: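 HepaRG, 48 h exposure, 8-pt half-log series, top 100 uM, 0.5% DMSO vehicle, duplicates. Read-out: TaqMan qRT-PCR of IL6R transcript, housekeeping-gene normalized. Gain or loss fitted relative to DMSO baseline.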
# [8] = read-out: Potassium channel subfamily K member 1 (KCNK1), KCNK1 (gene 3775); assay: LTEA_HepaRG_KCNK1: Life Technologies and Expression Analysis (LTEA) Assay for Potassium channel subfamily K member 1 (KCNK1) using HepaRG (AID 2283511)
# In short: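 KCNK1 transcript measured by TaqMan qRT-PCR against three housekeeping genes, after HepaRG cells were treated 48 h with eight half-log concentrations (top 100 uM, 0.5% DMSO). Curves fitted bidirectionally relative to vehicle.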
# [9] = read-out: Keratin 19 (KRT19), KRT19 (gene 3880); assay: LTEA_HepaRG_KRT19: Life Technologies and Expression Analysis (LTEA) Assay for Keratin 19 (KRT19) using HepaRG (AID 2283512)
# In short: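 Differentiated human HepaRG cells, plated 48 h, were exposed in duplicate for 48 h in serum-free induction medium to eight half-log concentrations up to 100 uM in 0.5% DMSO. KRT19 mRNA was quantified by qRT-PCR, normalized to ACTB, GAPDH and POLR2A, and fitted bidirectionally versus DMSO.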
# [10] = read-out: JUN Transcription Factor, JUN (gene 3725); assay: LTEA_HepaRG_JUN: Life Technologies and Expression Analysis (LTEA) Assay for JUN Transcription Factor using HepaRG (AID 2283513)
# In short: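 HepaRG, 48 h exposure, 8-pt half-log series top 100 uM, 0.5% DMSO, duplicate. JUN mRNA by qRT-PCR (Fluidigm), housekeeping-normalized (ACTB/GAPDH/POLR2A); bidirectional curve fit vs DMSO baseline.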
# [11] = read-out: Lipase C (LIPC), LIPC (gene 3990); assay: LTEA_HepaRG_LIPC: Life Technologies and Expression Analysis (LTEA) Assay for Lipase C (LIPC) using HepaRG (AID 2283514)
# In short: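 LIPC expression was quantified by qRT-PCR against three housekeeping genes (ACTB, GAPDH, POLR2A). Differentiated human HepaRG cells received eight half-log doses (top 100 uM, 0.5% DMSO) in duplicate for 48 h; fitting bidirectional relative to DMSO.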
# [12] = read-out: Lipoprotein lipase (LPL), LPL (gene 4023); assay: LTEA_HepaRG_LPL: Life Technologies and Expression Analysis (LTEA) Assay for Lipoprotein lipase (LPL) using HepaRG (AID 2283515)
# In short: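 LPL transcript levels quantified by TaqMan qRT-PCR against three housekeeping genes after 48 h chemical treatment of HepaRG cells. Eight-point half-log series from 100 uM in 0.5% DMSO, tested in duplicate; bidirectional fitting versus vehicle.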
# [13] = read-out: MicroRNA 122 (MIR122), gene 406906; assay: LTEA_HepaRG_MIR122: Life Technologies and Expression Analysis (LTEA) Assay for MicroRNA 122 (MIR122) using HepaRG (AID 2283516); further: the transcript read is the microRNA miR-122
# In short: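 qRT-PCR read-out (TaqMan, Fluidigm array), normalized to three housekeeping genes; HepaRG cells dosed 48 h at 8 concentrations up to 100 uM in 0.5% DMSO, duplicate; gain or loss fitted against DMSO baseline.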
# MYC, MYC (gene 4609) = assay: LTEA_HepaRG_MYC: Life Technologies and Expression Analysis (LTEA) Assay for MYC using HepaRG (AID 2283518)
# In short: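 Differentiated human HepaRG cells, plated 48 h then switched to serum-free induction medium, were exposed in duplicate for 48 h to 8-point half-log series up to 100 uM in 0.5% DMSO. MYC mRNA measured by qRT-PCR, normalized to ACTB/GAPDH/POLR2A.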
# [14] = read-out: matrix metalloproteinase-3 (MMP3), MMP3 (gene 4314); assay: LTEA_HepaRG_MMP3: Life Technologies and Expression Analysis (LTEA) Assay for matrix metalloproteinase-3 (MMP3) using HepaRG (AID 2283519)
# In short: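 Fluidigm-based TaqMan qRT-PCR, normalized to ACTB, GAPDH and POLR2A and fitted bidirectionally versus 0.5% DMSO, measured transcript levels. Treatment: duplicate 48 h exposures of HepaRG cells, ~100,000/well, to eight half-log concentrations topping at 100 uM.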
# [15] = read-out: Paternally Expressed 10 (PEG10), PEG10 (gene 23089); assay: LTEA_HepaRG_PEG10: Life Technologies and Expression Analysis (LTEA) Assay for Paternally Expressed 10 (PEG10) using HepaRG (AID 2283520);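 on AC50: PEG10 transcript by qRT-PCR normalised to ACTB GAPDH and POLR2A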
# In short: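 qRT-PCR read-out: PEG10 mRNA normalised to three housekeeping genes, fitted bidirectionally against 0.5% DMSO vehicle. HepaRG cells received test chemicals for 48 h in serum-free induction medium, 8 points, top 100 uM, half-log steps.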
# [16] = read-out: Nuclear factor NF-kappa-B p105 subunit (Homo sapiens) (UniProt P19838); assay: LTEA_HepaRG_NFKB1: Life Technologies and Expression Analysis (LTEA) Assay for Nuclear Factor Kappa B Subunit 1 (NFKB1) using HepaRG (AID 2283521);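 on outcome: TaqMan qRT-PCR transcript normalised to ACTB GAPDH and POLR2A housekeeping genes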
# In short: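 Differentiated human HepaRG cells in serum-free induction medium with 0.5% DMSO were exposed for 48 h to eight half-log concentrations, top 100 uM, in duplicate. NFKB1 mRNA measured by Fluidigm TaqMan qRT-PCR, normalised to ACTB, GAPDH and POLR2A; bidirectional fit versus DMSO.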
# [17] = read-out: matrix metalloproteinase-10 (MMP10), MMP10 (gene 4319); assay: LTEA_HepaRG_MMP10: Life Technologies and Expression Analysis (LTEA) Assay for matrix metalloproteinase-10 (MMP10) using HepaRG (AID 2283517)
# In short: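 Expression measured by TaqMan qRT-PCR with ACTB/GAPDH/POLR2A normalisation after 48 h chemical exposure of HepaRG cells. Eight half-log concentrations, top 100 uM, 0.5% DMSO vehicle, duplicates; gain or loss fitted against vehicle.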
# Chain of Nuclear factor NF-kappa-B p105 subunit (Homo sapiens) (P19838 whole entry, looked up): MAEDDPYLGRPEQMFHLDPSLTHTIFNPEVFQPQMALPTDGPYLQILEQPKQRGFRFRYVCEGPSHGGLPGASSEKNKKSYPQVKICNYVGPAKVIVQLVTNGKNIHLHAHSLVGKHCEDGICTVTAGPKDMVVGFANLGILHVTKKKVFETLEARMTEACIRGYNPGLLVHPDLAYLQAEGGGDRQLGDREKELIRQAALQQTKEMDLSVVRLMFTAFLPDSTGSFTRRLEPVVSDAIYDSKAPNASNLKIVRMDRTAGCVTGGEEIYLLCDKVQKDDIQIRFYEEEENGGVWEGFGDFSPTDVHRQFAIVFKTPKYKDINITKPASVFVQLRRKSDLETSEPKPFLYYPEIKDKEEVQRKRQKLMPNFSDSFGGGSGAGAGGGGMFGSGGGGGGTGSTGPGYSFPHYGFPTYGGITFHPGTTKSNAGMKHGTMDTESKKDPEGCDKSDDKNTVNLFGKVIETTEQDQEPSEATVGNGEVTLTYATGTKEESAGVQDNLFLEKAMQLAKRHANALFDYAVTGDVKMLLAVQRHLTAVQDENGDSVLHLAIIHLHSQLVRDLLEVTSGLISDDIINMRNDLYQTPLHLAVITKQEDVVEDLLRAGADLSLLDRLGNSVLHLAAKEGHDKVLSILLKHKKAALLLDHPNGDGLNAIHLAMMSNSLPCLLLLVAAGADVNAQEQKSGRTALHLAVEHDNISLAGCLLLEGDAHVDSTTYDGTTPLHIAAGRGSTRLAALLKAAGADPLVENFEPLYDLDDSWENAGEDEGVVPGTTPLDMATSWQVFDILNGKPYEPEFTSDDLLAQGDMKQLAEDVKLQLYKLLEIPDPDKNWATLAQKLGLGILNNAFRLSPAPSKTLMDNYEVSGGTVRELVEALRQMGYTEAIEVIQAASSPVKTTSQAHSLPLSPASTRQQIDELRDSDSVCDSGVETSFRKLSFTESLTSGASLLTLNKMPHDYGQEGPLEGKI
# Chain of Hypoxia-inducible factor 1-alpha (Homo sapiens) (Q16665 whole entry, looked up): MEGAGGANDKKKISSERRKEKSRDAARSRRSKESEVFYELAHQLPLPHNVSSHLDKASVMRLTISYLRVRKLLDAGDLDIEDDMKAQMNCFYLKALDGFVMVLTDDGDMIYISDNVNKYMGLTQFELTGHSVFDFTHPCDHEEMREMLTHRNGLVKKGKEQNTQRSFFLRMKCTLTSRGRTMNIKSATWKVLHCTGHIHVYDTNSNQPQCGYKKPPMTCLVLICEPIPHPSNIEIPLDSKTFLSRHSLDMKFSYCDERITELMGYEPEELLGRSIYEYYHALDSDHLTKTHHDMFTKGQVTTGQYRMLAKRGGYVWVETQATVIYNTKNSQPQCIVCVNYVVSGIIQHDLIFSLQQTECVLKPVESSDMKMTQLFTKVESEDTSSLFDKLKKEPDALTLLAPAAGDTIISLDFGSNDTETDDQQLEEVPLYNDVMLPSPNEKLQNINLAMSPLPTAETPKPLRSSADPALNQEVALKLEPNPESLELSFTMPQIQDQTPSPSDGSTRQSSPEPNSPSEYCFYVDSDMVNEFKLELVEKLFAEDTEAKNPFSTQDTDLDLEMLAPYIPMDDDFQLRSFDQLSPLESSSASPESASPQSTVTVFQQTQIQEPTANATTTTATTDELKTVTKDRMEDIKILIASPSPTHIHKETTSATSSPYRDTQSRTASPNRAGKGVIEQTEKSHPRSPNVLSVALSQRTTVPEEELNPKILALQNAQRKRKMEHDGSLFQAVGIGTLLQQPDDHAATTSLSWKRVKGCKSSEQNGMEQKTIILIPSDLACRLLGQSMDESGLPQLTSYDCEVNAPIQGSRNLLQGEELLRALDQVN
structure (smiles),measurement,setting,value
CC(C)(C)c1cc(/C=C2\SC(N)=NC2=O)cc(C(C)(C)C)c1O,AC50,[1],68.8 µM (active)
same,AC50,[2],50 µM (active)
same,AC50,HGF (gene 3082),24.5 µM (active)
same,AC50,[3],93.3 µM (active)
same,AC50,[4],29.9 µM (active)
same,AC50,[5],85.1 µM (active)
same,AC50,[6],29.8 µM (active)
same,outcome,[7],inactive
same,outcome,[8],inactive
same,outcome,[9],inactive
same,AC50,[10],66.6 µM (active)
same,outcome,[11],inactive
same,outcome,[12],inactive
same,AC50,[13],94.3 µM (active)
same,AC50,"MYC, MYC (gene 4609)",28.9 µM (active)
same,AC50,[14],3.52 µM (active)
same,outcome,[15],inactive
same,AC50,[16],93.6 µM (active)
c1ccc(C[n+]2cccc3ccccc32)cc1,outcome,[1],inactive
same,AC50,[2],31 µM (active)
same,outcome,HGF (gene 3082),inactive
same,AC50,[3],20.7 µM (active)
same,AC50,[4],70.8 µM (active)
same,AC50,[5],34.6 µM (active)
same,AC50,[7],50 µM (active)
same,outcome,[8],inactive
same,AC50,[9],28.6 µM (active)
same,outcome,[10],inactive
same,AC50,[11],32 µM (active)
same,AC50,[12],32.8 µM (active)
same,AC50,[13],22.5 µM (active)
same,outcome,[17],inactive
same,AC50,"MYC, MYC (gene 4609)",34.6 µM (active)
same,outcome,[14],inactive
same,outcome,[15],inactive
same,outcome,[16],inactive
NCc1cccc(C2CCN(C(=O)c3ccc(C#Cc4ccccc4F)o3)CC2)c1,outcome,[1],inactive
same,AC50,[2],93.8 µM (active)
same,AC50,HGF (gene 3082),79.5 µM (active)
same,outcome,[3],inactive
same,outcome,[4],inactive
same,outcome,[5],inactive
same,outcome,[6],inactive
same,AC50,[7],82.5 µM (active)
same,outcome,[8],inactive
same,AC50,[9],9.92 µM (active)
same,outcome,[10],inactive
same,AC50,[11],76.6 µM (active)
same,outcome,[12],inactive
same,AC50,[13],97.8 µM (active)
same,outcome,"MYC, MYC (gene 4609)",inactive
same,outcome,[14],inactive
same,AC50,[15],24.7 µM (active)
same,outcome,[16],inactive
